FMDV antiviral = antivirals against foot and mouth disease virus; Potency, µM (doses to about 57.9 µM), without a hit: at the highest dose activity change, negative = inhibition, hits mostly inhibitors; FMDV antiviral cell-based qHTS; AID 1159524; 1.2% of 410,000 active; calls by dose curve; tested in HEK293T cells; also: read-out not given here; nearly all actives have a fitted effect of over 45% in size
Lassa entry inh = Lassa virus entry inhibition; Lassa virus pseudotype entry inhibition, cell reporter; Potency, µM (doses to about 37.9 µM), without a hit: at the highest dose activity change, negative = inhibition, usual class: inhibitors; 1.2% of 300,000 active; AID 540256; calls by dose curve; tested in HEK293 cells; also: nearly all actives have a fitted effect of over 50% in size
RE007 growth inh = less growth of the S. pombe RE007 Vpr strain; Potency, µM (top dose mostly 92.2 µM), without a hit: at the highest dose activity change, negative = less growth, most hits filed as inhibitors; AID 651644; 0.21% of 360,000 active; S. pombe RE007 Vpr strain, BacTiter-Glo ATP luminescence, 24 h; active = well fitted falling curve with a large enough effect; inconclusive = small, poorly fitted or top-dose-only effect; inactive = no such curve, though single readings can be large or run the other way; also: nearly all actives have a fitted effect of over 50% in size
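Fission yeast RE007 carrying one integrated HIV-1 vpr copy, seeded at OD 0.01 in PMG+AL medium with 23 nL pinned compound. Grown 24 h at 30 degrees; viability read by BacTiter-Glo luminescence after 5 min.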
HCV inh = inhibitors of hepatitis C virus infection; 3.4% of 340,000 active; Potency, µM (doses to about 41.8 µM), for inactives: top-dose activity change, negative = inhibition, usual class: inhibitors; Huh7.5.1 HCVcc-Cre infection, luciferase reporter, 44 h; AID 651820
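Whole-lifecycle infectious HCVcc-Cre system; cells 1,000/well, compound then virus (~0.5 moi) added 4 h after plating, 44 h culture. Luciferase read 15 sec following 15 min substrate incubation, room temp.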
Marburg entry inh = blocks Marburg virus binding to or entry into cells; Potency, µM (series often up to 37.8 µM), without a hit: at the top dose activity change, negative = inhibition, most hits filed as inhibitors; 1.8% of 300,000 active; Marburg virus pseudotyped entry inhibition, cell reporter; AID 540276; calls by dose curve; tested in HEK293 cells
Sm TGR inh = blocks Schistosoma mansoni thioredoxin glutathione reductase. Q962Y6. purified TGR, DTNB reduction, TNB absorbance 405 nm. Potency, µM (doses to about 114 µM), for the others: top-dose activity change, negative = inhibition, most hits filed as inhibitors. 3% of 360,000 active. AID 485364; also: nearly all actives have a fitted effect of over 60% in size
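Kinetic colorimetric format: TGR-catalysed, NADPH-driven DTNB reduction monitored via TNB absorbance. Enzyme dispensed at 20 nM; compound exposure 15 min at room temperature before reaction start.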
Active calls of the source: *; [ ] = remark or other dose. Sampled rows, rich in hits. Any-hit rate of the full collection: about 7.2%. Unless noted, calls follow the shape of the dose curve; as a rule, active = well fitted curve in the direction sought with a large enough effect; inconclusive = small, poorly fitted or top-dose-only effect, or another doubt; inactive = no such curve, though single readings can be large; an effect the other way counts as inactive or inconclusive. % is scaled to controls: 0 for no effect and ±100 for the full control effect; potency is read from the fitted curve at half-maximal effect.

How did COc1ccc(Nc2c3c(nc4ccc(NC(=O)c5ccc(F)cc5)cc24)CCCC3)cc1OC do in these assays?
FMDV antiviral: -16%; Lassa entry inh: -26%[46.1 µM]; Marburg entry inh: inconclusive; Sm TGR inh: -13%

What do the screens show for `CCC(=O)[C@@H](C)[C@@H](OC(C)=O)[C@H](C)C[C@@H](C)[C@H]1OC(=O)C[C@@]2(O)CC=C(C)C(O2)C(C)=CCCC[C@H](O[C@H]2C[C@@H](OC(N)=O)[C@H](OC(C)=O)[C@@H](C)O2)C=C[C@H](C)C[C@H]1C`?
FMDV antiviral: -29%; RE007 growth inh: 12%

Results for CCc1ccc(N/C(SCc2cccc(F)c2)=C(/C#N)C(=O)NCc2ccco2)cc1 ?
FMDV antiviral: -6%; Lassa entry inh: inconclusive; RE007 growth inh: 1%; HCV inh: 18%; Marburg entry inh: 21µM*; Sm TGR inh: -17%

Results for COc1ccccc1OCC(=O)NCC1CCCN(C(=O)c2cccc(C)c2)C1 (configuration not stated) ?
FMDV antiviral: -23%; RE007 growth inh: -4%

How did Cc1ccnc(NC(=O)C2CCN(S(=O)(=O)c3ccc4c(c3)CC(C)N4C(=O)C3CCC3)CC2)c1 (configuration not stated) do in these assays?
FMDV antiviral: inconclusive; Lassa entry inh: inconclusive; RE007 growth inh: -20%; HCV inh: inconclusive; Marburg entry inh: inconclusive; Sm TGR inh: -8%

How did CC1(C)CC(NC(=O)c2coc(=O)c(Br)c2)CC(C)(C)N1 do in these assays?
FMDV antiviral: 32µM*; Lassa entry inh: -1%; RE007 growth inh: -2%; HCV inh: 1%; Marburg entry inh: 3%; Sm TGR inh: -26%

How did Cc1cc2c(c(C)c1Cl)C(c1ccc3c(c1)OCO3)CC(=O)O2 (configuration not stated) do in these assays?
FMDV antiviral: -13%; RE007 growth inh: 21%; HCV inh: 2%

How did O=C(NCC(c1cccnc1)N1CCc2ccccc2C1)C(=O)Nc1ccccc1 (configuration not stated) do in these assays?
FMDV antiviral: -9%; Lassa entry inh: 6%[46.1 µM]; Sm TGR inh: 2%

What do the screens show for `O=C(NNC(=O)C1CCN(Cc2ccccc2)CC1)c1cccc(Cl)c1`?
FMDV antiviral: -24%; Lassa entry inh: 0%; RE007 growth inh: -18%; HCV inh: 10µM*; Marburg entry inh: inconclusive; Sm TGR inh: 3%

How did O=C1C2C3C=CC(C3=C(c3ccccc3)c3ccccc3)C2C(=O)N1CCO (configuration not stated) do in these assays?
FMDV antiviral: inconclusive; Lassa entry inh: inconclusive; RE007 growth inh: 20%; HCV inh: -16%; Marburg entry inh: 2%; Sm TGR inh: 8%

How did COc1ccc2c(c1OC)C(=O)OC2Nc1nc(-c2cc3ccccc3oc2=O)cs1 (configuration not stated) do in these assays?
FMDV antiviral: -47%; Lassa entry inh: inconclusive; RE007 growth inh: inconclusive; HCV inh: inconclusive; Marburg entry inh: inconclusive; Sm TGR inh: -23%

Results for O=C(OCc1nnc(-c2ccccc2)o1)c1ccc(CO)cc1 ?
FMDV antiviral: -7%; RE007 growth inh: inconclusive; HCV inh: 4%; Sm TGR inh: 1%

How did Cc1nnc(SCC2=C(C(=O)O)N3C(=O)C(NC(=O)Cn4nc(C(F)F)cc4C)C3SC2)s1 (configuration not stated) do in these assays?
FMDV antiviral: 2%; RE007 growth inh: 8%; HCV inh: 3%; Sm TGR inh: 40µM*

How did CCN(CC)c1nc(C=Cc2ccc(N(C)C)cc2)c2nccnc2n1 do in these assays?
FMDV antiviral: inconclusive; RE007 growth inh: 6%

Results for Cc1ccc(OCC(=O)Nc2ccc(C(=O)OCc3cc(=O)n4ccsc4n3)cc2)cc1C ?
FMDV antiviral: 35µM*; Lassa entry inh: -9%[46.1 µM]; Sm TGR inh: -3%

Results for CCCOc1ccc(CN(C(=O)c2cc(=O)c3ccc(C)cc3o2)C2CCS(=O)(=O)C2)cc1 (configuration not stated) ?
FMDV antiviral: -22%; Lassa entry inh: inconclusive; Marburg entry inh: inconclusive; Sm TGR inh: -1%

Results for CC(N)C(O)c1cccc(O)c1 (configuration not stated) ?
FMDV antiviral: -11%

Results for CCCCc1ccc(NC(=O)CSc2nc3ccccc3nc2N2CCCCC2)cc1 ?
FMDV antiviral: -7%; Lassa entry inh: 8%[46.1 µM]; Marburg entry inh: 2%[46.1 µM]; Sm TGR inh: 1%

Results for CCc1ccc2c(c1)c(=O)c(S(=O)(=O)c1ccccc1)cn2CC(=O)Nc1ccc(OC)cc1 ?
FMDV antiviral: -8%; Lassa entry inh: -20%[46.1 µM]; Marburg entry inh: -26%[46.1 µM]; Sm TGR inh: -1%

How did CCOC(=O)c1c(-c2ccc(F)cc2)csc1NC(=O)c1c(-c2ccccc2)noc1C do in these assays?
FMDV antiviral: -27%; Lassa entry inh: 8.9µM*; RE007 growth inh: -7%; HCV inh: inconclusive; Marburg entry inh: 3.5µM*; Sm TGR inh: -10%

How did COc1cccc(-c2nc(CS(=O)(=O)CC(=O)Nc3ccc(F)cc3F)c(C)o2)c1 do in these assays?
FMDV antiviral: inconclusive; Lassa entry inh: inconclusive; RE007 growth inh: -12%; HCV inh: 11µM*; Marburg entry inh: -25%[46.1 µM]; Sm TGR inh: -29%

Results for Cc1c(S(=O)(=O)c2ccccn2)c(N)n(Cc2ccccc2Cl)c1C ?
FMDV antiviral: -8%; Lassa entry inh: -27%; RE007 growth inh: -26%; HCV inh: inconclusive; Marburg entry inh: inconclusive; Sm TGR inh: 2µM*

Results for OC(CNCCc1ccc(C(F)(F)F)cc1)COc1ccc2ccccc2c1 (configuration not stated) ?
FMDV antiviral: -22%; Lassa entry inh: 16µM*; RE007 growth inh: inconclusive; HCV inh: inconclusive; Marburg entry inh: inconclusive; Sm TGR inh: 3%

How did CCN(C(=O)CCc1nc(-c2ccc(OC)cc2)no1)c1cc(OC)ccc1OC do in these assays?
FMDV antiviral: inconclusive; Lassa entry inh: inconclusive; RE007 growth inh: 29%; HCV inh: 11µM*; Marburg entry inh: -17%; Sm TGR inh: 1%

How did O=[N+]([O-])c1ccc(N/N=C/c2cccnc2)cc1 do in these assays?
FMDV antiviral: 27%; Lassa entry inh: -5%; RE007 growth inh: 15%; HCV inh: 11µM*; Marburg entry inh: -1%; Sm TGR inh: 11%

How did C[C@H](CC[C@@H]1OC1(C)C)C1CC[C@H]2[C@@H]3CC=C4C[C@@H](O)CC[C@]4(C)[C@H]3CC[C@]12C (some centres not stated) do in these assays?
FMDV antiviral: 13%

Results for CCOc1ccc(-c2nnc(SCC(=O)Nc3cccc(Cl)c3C)o2)cc1 ?
FMDV antiviral: -23%; Lassa entry inh: -14%[46.1 µM]; Marburg entry inh: 7%[46.1 µM]; Sm TGR inh: 0%

How did O=C1NC(=O)C(=Cc2ccc(-c3cc(Cl)ccc3[N+](=O)[O-])o2)C(=O)N1 do in these assays?
FMDV antiviral: 20µM*; Lassa entry inh: 1%; RE007 growth inh: 3%; HCV inh: 17%; Marburg entry inh: inconclusive; Sm TGR inh: 32µM*

Results for C=CCNc1nc(-c2cc3ccccc3o2)cs1 ?
FMDV antiviral: -62%; Lassa entry inh: 7.9µM*; RE007 growth inh: -26%; HCV inh: inconclusive; Marburg entry inh: inconclusive; Sm TGR inh: -2%

How did CC(C)Cn1c(N)c(C(=O)COC(=O)c2ccccc2C(=O)c2ccccc2)c(=O)n(C)c1=O do in these assays?
FMDV antiviral: inconclusive; RE007 growth inh: 6%; HCV inh: 10µM*
